# Measurements published in paper PMC12136788.
# Whole data set: some 5,800 sequences, median “enrichment r” near 0.68, cut for the highest 2% near 11. Many of the other results were omitted from the sample, so the highest values are more common in it than they were.
# T1: UNK ZnF1-6 (called full-length) (human, UniProt Q9C0B0 30-357)
# T1 sequence: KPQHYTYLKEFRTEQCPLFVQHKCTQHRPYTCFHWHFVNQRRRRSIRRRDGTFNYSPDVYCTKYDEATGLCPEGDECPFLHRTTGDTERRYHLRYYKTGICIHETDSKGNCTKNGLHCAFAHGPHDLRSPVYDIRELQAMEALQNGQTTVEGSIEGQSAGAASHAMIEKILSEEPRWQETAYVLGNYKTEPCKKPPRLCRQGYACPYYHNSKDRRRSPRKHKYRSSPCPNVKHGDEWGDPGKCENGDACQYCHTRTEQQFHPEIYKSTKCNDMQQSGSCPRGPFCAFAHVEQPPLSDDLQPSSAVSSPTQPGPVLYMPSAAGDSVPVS
# B1: ENSG00000114439:stop:overlap|stop_codon|ENSG00000114439|stop_codon|NA|stop_codon (ssRNA)
# RNA: GGGAGUUCUACAGUCCGACGAUCUUCAUUGUAAAACAUUGUGCUUUACCUACUACCCUAGCCUUGUCUUUACCGAGGGAUGCUAGUGAGUCCAAGUGGUGGAAAAUAUAGACUGCAAACAAGUGCUUGUUGCCCCACACGGCCCAACAGAGGAUUGAGCAUCA
# B2: ENSG00000117906:stop:overlap|stop_codon|ENSG00000117906|stop_codon|NA|stop_codon (ssRNA)
# RNA: GGGAGUUCUACAGUCCGACGAUCAGUCCUUUAGGAAGCAUCAAUGUGGAGGUUUGGGGCUCCAUCCUCAGAGCCAGUCUGCUUAGCUUCACAUUUAGCUCCAGCACUUCACGGUUGUGUAACUUUGGCUUCACUUAAAGGACACAACAGAGGAUUGAGCAUCA
# B3: chr12:104348774:104348848:+|3pUTR|ENSG00000198431|msi1_unk|total|mutant (ssRNA)
# RNA: GGGAGUUCUACAGUCCGACGAUCCGUUGUCAAGUUUUCCCGGGUUGAAUUUUUUUCUUUUUUCUCCAUGGUGUUAAUGAUAUCCGAGAUGAAAAACGUCCGCAGUUGAUUUUUGUCCAAAAGCAAGUCAUGGCCCGAGUAUCCCAACAGAGGAUUGAGCAUCA
# B4: chr10:62094764:62094865:+|3pUTR|ENSG00000150347|msi1|FALSE|unique (ssRNA)
# RNA: GGGAGUUCUACAGUCCGACGAUCGAUGAACUCCCCAACCCACUGUGCCCCUCCCGCAACACUACCAGUAGACUUUAGAACCAUAGUUAACUAAGUCUUUUACCUCUGAGAUACUUAAUUCUGGGAAAAUUGGUGACAAUUUUCCAACAGAGGAUUGAGCAUCA
# B5: chr22:49888080:49888186:+|3pUTR|ENSG00000100426|unk|FALSE|unique (ssRNA)
# RNA: GGGAGUUCUACAGUCCGACGAUCUGGCUUAUUAACAGGGAAGAAGCUUGUUAUAUUCCAGUUGUAAGAAUAGCCUUAGUGUUUAGAUUUUUUUAUGAUAGGGAAGAUGCGGCCAUCACUGGGAUAUUUUCAAAUCCCAAGGACCAACAGAGGAUUGAGCAUCA
# B6: chr18:55223968:55224079:-|3pUTR|ENSG00000196628|unk|FALSE|unique (ssRNA)
# RNA: GGGAGUUCUACAGUCCGACGAUCUAUAAAGCUUUGUUUGUCUAGUGCUCUUUUGCUAUAAAAUAGACUGUAGUACACCCUAGUAGGAAAAAAAAAAAACUAAAUUUAAAAAUAAAAAAUAUAUUUGGCUUAUUUUUCGCAGGACAACAGAGGAUUGAGCAUCA
# B7: chr1:42278343:42278454:-|CDS|ENSG00000198815|unk|FALSE|bound_elsewhere (ssRNA)
# RNA: GGGAGUUCUACAGUCCGACGAUCAAAAAGAAAAUGACUUUAAGUGAAAUUUAUCAGUGGAUUUGUGAUAACUUCCCAUAUUAUAGAGAGGCUGGCAGUGGUUGGAAGGUAAGGAUUUUAUUUAAAUUAUUACUUUUAUGAAGUCAACAGAGGAUUGAGCAUCA
# B8: chr12:95514132:95514176:+|3pUTR|ENSG00000111142|msi1_unk|FALSE|overlapping (ssRNA)
# RNA: GGGAGUUCUACAGUCCGACGAUCCUUUUAAAUGCUAACUGUUUUUCCCCUUCCUGUCUAGGAAAAUGCUAUAAAGCUCAAAUUAGUUAGGAAUGACUUAUACGUUUUGUUUUGAAUACCUAAGAGAUACUUUUUGGAUAUUUACAACAGAGGAUUGAGCAUCA
# B9: chr18:54155150:54155251:-|3pUTR|ENSG00000134046|unk|FALSE|unique (ssRNA)
# RNA: GGGAGUUCUACAGUCCGACGAUCUUUCCACUGGCUUUUGCCUGUAAGAAAAAAAAUGUACCCGAGCACAUAGAGCUUUUUAAUAGCACUAACCAAUGCCUUUUUAGAUGUAUUUUUGAUGUAUAUAUCUAUUAUUCAAAAAAUCAACAGAGGAUUGAGCAUCA
# B10: chr3:98797553:98797658:-|3pUTR|ENSG00000057019|msi1|FALSE|unique (ssRNA)
# RNA: GGGAGUUCUACAGUCCGACGAUCAUUUCAUUCAUUGAAGAAUCAAUACAUAUUUUGUUUCAAAAUGUUUGAAACAAAAGACAUAGAUGGUAGACUUUUAUUAAAACAUAUAUGGAUGUGGAAAGCACAUAUAUUAAUGCAGUCCAACAGAGGAUUGAGCAUCA
# B11: chr16:21983864:21984660:-|three_prime_utr|ENSG00000155714|control|control|control (ssRNA)
# RNA: GGGAGUUCUACAGUCCGACGAUCAAAGAAAAUUGAGCUGGCAAAAGAUGAAUCUUUCACAAGCAGUGAUGAUAAUGAAAAUGUAGAUUUAGAUAAAAGACUUCAAUAUUAUAGAUAUCCGUGGUCAACUGUGCAUCACCCUGCCAACAGAGGAUUGAGCAUCA
# B12: chr18:68676332:68676434:-|3pUTR|ENSG00000166479|msi1_unk|FALSE|overlapping (ssRNA)
# RNA: GGGAGUUCUACAGUCCGACGAUCAUCAAGAUUAUGAGGUUAAAAAUAAUGUGGUUUUAUAUAGCAUAGUGGUUUUAUUUUGUUAGUUAUUUUUAAAGGAGAAGAAAUGUUACUUUUUAACUUUAUACUCAGUUGCAUUAUCAUCAACAGAGGAUUGAGCAUCA
# Target: T1, UNK ZnF1-6 (called full-length)
# Experiment: nsRBNS (natural sequence RNA bind-n-seq); RBNS binding buffer (assumed for nsRBNS): 25 mM Tris pH 7.5, 150 mM KCl, 3 mM MgCl2, 0.01% Triton X-100, 500 ug/ml BSA, 20 U/ml SUPERase-In, 4 C; UNK is unkempt and MSI1 is Musashi-1; names of the RNAs are library labels; protein concentration not given here; high values mean tight binding
row,Binder,binding signal
1,B1,0.604 enrichment R
2,B2,0.657 enrichment R
3,B3,0.359 enrichment R
4,B4,3.7 enrichment R
5,B5,11.3 enrichment R
6,B6,39.5 enrichment R
7,B7,3.38 enrichment R
8,B8,2.63 enrichment R
9,B9,5.14 enrichment R
10,B10,1.11 enrichment R
11,B11,2.22 enrichment R
12,B12,48.4 enrichment R
